Active and inactive are the calls of the source. Where a call stands in place of a potency, no number is given. The call rests on the fitted dose curve; in most records, active means well fitted curve in the direction sought with a large enough effect in the repeat runs; inconclusive means weak or mixed curves; inactive means flat fitted curve, though single readings scatter.

A short description of one assay: qHTS assay to test for compound auto fluorescence at 535 nm (green) in HepG2 cells (AID 720675). To be noted: green autofluorescence 485/535 nm, 1 h; series mostly up to 91.3 µM. (Quantitative high-throughput screening tests each substance at several concentrations.)
Take `CC(C)(C)S`: the call was inactive.
As for `BrC(Br)C(Br)Br`, the molecule was classed as inactive.
Consider `CC1=CC[C@@]23C[C@@H]1C(C)(C)[C@@H]2CC[C@H]3C`, for which the molecule was called inactive.
With `Nc1nc2ccc(OC(F)(F)F)cc2s1`, the call was inactive.
Same read-out and setting: as for `CC[C@H]1OC(=O)[C@H](C)[C@@H](O[C@H]2C[C@@](C)(OC)[C@@H](O)[C@H](C)O2)[C@H](C)[C@@H](O[C@@H]2O[C@H](C)C[C@H](N(C)C)[C@H]2O)[C@](C)(O)C[C@@H](C)CN(C)[C@H](C)[C@@H](O)[C@]1(C)O`, the entry is “inactive”; as for `C1=CCC2CC=CC2C1` (configuration not stated), “inactive”; as for `CCCCCCCCCCCCCCCCCC(=O)OCC(CC)CCCC` (configuration not stated), “inactive”.
On the same count and under the same terms, the value for `O=P(O)(O)Oc1ccccc1` was “inactive”; that for `Cc1cccc(C)c1NC(=O)c1cc(S(N)(=O)=O)c(Cl)cc1O` was “inactive”; that for `O=[N+]([O-])c1ccc2ncccc2c1` was “inactive”.
For `O=CNNC=O`, the molecule was classed as inactive.
On to `CNc1c2c(nn1C)CCCC2`, for which the result was inactive.
For `COc1ccc(-c2cc(C(F)F)nn2-c2ccc(S(N)(=O)=O)cc2)cc1F`, the call was inactive.

The nature of the next assay: qHTS assay to test for compound auto fluorescence at 460 nm (blue) in HEK293 cells (AID 720678). To be noted: blue autofluorescence 405/460 nm; series mostly up to 91.3 µM. Put shortly: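 Auto fluorescence in the blue band was quantified as triamterene equivalency. HEK293 cells were seeded at 2,000/well, dosed after a 4-5 hr attachment, and kept overnight at 37C before the 405/460 nm reading.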
For the molecule `C=C(C)C(=O)OCCC(F)(F)C(F)(F)C(F)(F)C(F)(F)C(F)(F)C(F)(F)F`, the Potency result was “inactive”.
As to `CC1CCc2nccnc21` (configuration not stated), the Potency result is “inactive”.
`O=C(C(=O)c1ccco1)c1ccco1`: the Potency result is “inactive”.
As for `CC1C(C)(C)C2=C(C(=O)CCC2)C1(C)C` (configuration not stated), the Potency entry is “inactive”.
With `Cc1cccc2sc(N)nc12`, the Potency entry is “inactive”.
For the molecule `O=c1[nH][nH]c(=O)c2cc([N+](=O)[O-])ccc12`, the Potency entry is “inactive”.
Take `CCCCCCOC(=O)CCCCC`: the Potency result is “inactive”.
Regarding `O=NN(CCCl)C(=O)NCCCl`, the Potency result is “inactive”.
On the same count and under the same terms, as for `O=S(=O)(O)CO`, the entry is “inactive”; as for `CC(C)(O)c1coc(S(=O)(=O)NC(=O)Nc2c3c(cc4c2CCC4)CCC3)c1`, “inactive”.
With `Nc1ccn([C@H]2CS[C@@H](CO)O2)c(=O)n1`, the Potency result was “inactive”.
Turning to `Nc1ccc(S(=O)(=O)NCc2ccccc2)cc1`, the Potency result is “inactive”.
On to `Nc1ccc(N=Nc2ccc(N)cc2)cc1`, for which the Potency entry is “inactive”.
Same read-out and setting: as for `O=c1[nH]c2cc(C(F)(F)F)c(N3CCOCC3)cc2n(CP(=O)(O)O)c1=O`, the entry is “inactive”.
For the molecule `CC(O)Cn1cnc2c1c(=O)n(C)c(=O)n2C` (configuration not stated), the fluorescence, % of triamterene is -0.0145% [at 18.6 µM] (inactive).
For `CCN(CC)CCOC(=O)C(c1ccccc1)c1ccccc1`, the Potency entry was “inactive”.
For the molecule `O=C(O)CN1C(=O)c2cccc3cccc(c23)C1=O`, the Potency entry was “inactive”.
With `CC(C)COC(=O)COc1cc(Cl)c(Cl)cc1Cl`, the Potency entry was “inactive”.
Same read-out and setting: as for `C[C@H](CS)C(=O)N1CCC[C@H]1C(=O)O`, the entry is “inactive”; as for `CCCCCCC(CO)CCCC` (configuration not stated), “inactive”.
Consider `CC(=O)OC(C)C[N+](C)(C)C` (configuration not stated), for which the fluorescence, % of triamterene is -0.423% [at 18.6 µM] (inactive).
`CN=C(N)NC(=O)Nc1c(C)cccc1C`: the Potency entry was “inactive”.
On the same count and under the same terms, the value for `CSSc1ccoc1C` was “inactive”; that for `CCCCCCCC(=O)OCCCCCC` was “inactive”.
Regarding `CC(C)(C)S`, the Potency entry was “inactive”.
Regarding `BrC(Br)C(Br)Br`, the Potency entry is “inactive”.
In the case of `CC1=CC[C@@]23C[C@@H]1C(C)(C)[C@@H]2CC[C@H]3C`, the Potency result was “inactive”.
With `Nc1nc2ccc(OC(F)(F)F)cc2s1`, the Potency entry is “inactive”.
Same read-out and setting: the value for `CC[C@H]1OC(=O)[C@H](C)[C@@H](O[C@H]2C[C@@](C)(OC)[C@@H](O)[C@H](C)O2)[C@H](C)[C@@H](O[C@@H]2O[C@H](C)C[C@H](N(C)C)[C@H]2O)[C@](C)(O)C[C@@H](C)CN(C)[C@H](C)[C@@H](O)[C@]1(C)O` was “inactive”; that for `C1=CCC2CC=CC2C1` (configuration not stated) was “inactive”; that for `CCCCCCCCCCCCCCCCCC(=O)OCC(CC)CCCC` (configuration not stated) was “inactive”.
On the same count and under the same terms, the value for `O=P(O)(O)Oc1ccccc1` was “inactive”; that for `Cc1cccc(C)c1NC(=O)c1cc(S(N)(=O)=O)c(Cl)cc1O` was “inactive”; that for `O=[N+]([O-])c1ccc2ncccc2c1` was “inactive”.
Regarding `O=CNNC=O`, the Potency entry is “inactive”.
`CNc1c2c(nn1C)CCCC2`: the Potency result was “inactive”.
In the case of `COc1ccc(-c2cc(C(F)F)nn2-c2ccc(S(N)(=O)=O)cc2)cc1F`, the Potency result is “inactive”.

A short description of another assay: qHTS assay to test for compound auto fluorescence at 590 nm (red) in HEK293 cells (AID 720679). To be noted: red autofluorescence 540/590 nm; series mostly up to 91.3 µM. In short, it runs like this:
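Autofluorescence equivalency to Rose Bengal sodium, 540/590nm, in HEK293 cells exposed overnight to 23 nL compound per well.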
In the case of `C=C(C)C(=O)OCCC(F)(F)C(F)(F)C(F)(F)C(F)(F)C(F)(F)C(F)(F)F`, the result was inactive.
In the case of `CC1CCc2nccnc21` (configuration not stated), the molecule was classed as inactive.
On to `O=C(C(=O)c1ccco1)c1ccco1`, for which the molecule was classed as inactive.
The same measure, in the same setting: the value for `CC1C(C)(C)C2=C(C(=O)CCC2)C1(C)C` (configuration not stated) was “inactive”; that for `Cc1cccc2sc(N)nc12` was “inactive”; that for `O=c1[nH][nH]c(=O)c2cc([N+](=O)[O-])ccc12` was “inactive”.
The same measure, in the same setting: the value for `CCCCCCOC(=O)CCCCC` was “inactive”; that for `O=NN(CCCl)C(=O)NCCCl` was “inactive”.
As to `O=S(=O)(O)CO`, the molecule was classed as inactive.
On to `CC(C)(O)c1coc(S(=O)(=O)NC(=O)Nc2c3c(cc4c2CCC4)CCC3)c1`, for which the molecule was classed as inactive.
Turning to `Nc1ccn([C@H]2CS[C@@H](CO)O2)c(=O)n1`, the molecule was called inactive.
In the case of `Nc1ccc(S(=O)(=O)NCc2ccccc2)cc1`, the molecule was classed as inactive.
Still for that read-out and setting: as for `Nc1ccc(N=Nc2ccc(N)cc2)cc1`, the entry is “inactive”; as for `O=c1[nH]c2cc(C(F)(F)F)c(N3CCOCC3)cc2n(CP(=O)(O)O)c1=O`, “inactive”.
`CC(O)Cn1cnc2c1c(=O)n(C)c(=O)n2C` (configuration not stated): the fluorescence, % of fluorescent control is 0.0437% [at 18.6 µM] (inactive).
With `CCN(CC)CCOC(=O)C(c1ccccc1)c1ccccc1`, the outcome was inactive.
Same read-out and setting: as for `O=C(O)CN1C(=O)c2cccc3cccc(c23)C1=O`, the entry is “inactive”; as for `CC(C)COC(=O)COc1cc(Cl)c(Cl)cc1Cl`, “inactive”.
In the case of `C[C@H](CS)C(=O)N1CCC[C@H]1C(=O)O`, the outcome was inactive.
Take `CCCCCCC(CO)CCCC` (configuration not stated): the call was inactive.
Take `CC(=O)OC(C)C[N+](C)(C)C` (configuration not stated): the fluorescence, % of fluorescent control was -0.334% [at 18.6 µM] (inactive).
Regarding `CN=C(N)NC(=O)Nc1c(C)cccc1C`, the outcome was inactive.
As to `CSSc1ccoc1C`, the molecule was called inactive.
On to `CCCCCCCC(=O)OCCCCCC`, for which the call was inactive.
On to `CC(C)(C)S`, for which the molecule was classed as inactive.
Same read-out and setting: as for `BrC(Br)C(Br)Br`, the entry is “inactive”.
Take `CC1=CC[C@@]23C[C@@H]1C(C)(C)[C@@H]2CC[C@H]3C`: the molecule was called inactive.
With `Nc1nc2ccc(OC(F)(F)F)cc2s1`, the outcome was inactive.
Consider `CC[C@H]1OC(=O)[C@H](C)[C@@H](O[C@H]2C[C@@](C)(OC)[C@@H](O)[C@H](C)O2)[C@H](C)[C@@H](O[C@@H]2O[C@H](C)C[C@H](N(C)C)[C@H]2O)[C@](C)(O)C[C@@H](C)CN(C)[C@H](C)[C@@H](O)[C@]1(C)O`, for which the molecule was classed as inactive.
As for `C1=CCC2CC=CC2C1` (configuration not stated), the call was inactive.
On to `CCCCCCCCCCCCCCCCCC(=O)OCC(CC)CCCC` (configuration not stated), for which the outcome was inactive.
In the case of `O=P(O)(O)Oc1ccccc1`, the outcome was inactive.
Still for that read-out and setting: the value for `Cc1cccc(C)c1NC(=O)c1cc(S(N)(=O)=O)c(Cl)cc1O` was “inactive”; that for `O=[N+]([O-])c1ccc2ncccc2c1` was “inactive”; that for `O=CNNC=O` was “inactive”.
With `CNc1c2c(nn1C)CCCC2`, the outcome was inactive.
As for `COc1ccc(-c2cc(C(F)F)nn2-c2ccc(S(N)(=O)=O)cc2)cc1F`, the molecule was called inactive.

Source of the values: PubChem BioAssay (Tox21).
